Bioassay records (PubChem)
gsp antagonist: qHTS for Antagonists of gsp, the Etiologic Mutation Responsible for Fibrous Dysplasia/McCune-Albright Syndrome: qHTS. gsp-mutant cells, cAMP HTRF, 30 min. Potency, µM (highest dose often 76.9 µM), without a hit: top-dose activity change, negative = inhibition, actives largely listed as inhibitors. 340,000 tested, 0.4% active; calls by dose curve; cell line not stated here;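 note: intracellular cAMP measured with PDE inhibitor Ro 20-1724 present during compound exposure; potency is the fitted concentration of half-maximal effect; % is set by controls: 0 for no effect and ±100 for the full control effect; nearly all actives have a fitted effect of over 65% in size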
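HTRF cAMP read-out (cAMP-d2 plus anti-cAMP antibody-K in lysis buffer, 30 min RT). Before lysis, cells are exposed to compounds with […] for 30 min at 37C in DPBS containing Ca/Mg, BSA and Tween 20.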
pAkt inh: HTS Assay for Inhibitors of Akt Phophorylation: Primary Screen. AID 651550, 2012. Neuro2A IGF-stimulated pAkt S473 HTRF, 20 min; active compounds read low. 360,000 tested, 0.32% active. activity change, % for hits at 50 µM; in the data active = activity change below about -80%; inconclusive = mostly about -51% to -80%; note: % is set by controls: 0 for no effect and ±100 for the full control effect
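Neuro2A cells (4,500/well, DMEM with 0.5% FBS) were treated with compound at a single 50 µM final concentration, stimulated with 6 nM IGF for 20 min at 37 °C, and lysed. Phospho-Akt Ser473 was read by HTRF as 665/615 ratio ×10^4.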
gsp agonist: qHTS for Agonist of gsp, the Etiologic Mutation Responsible for Fibrous Dysplasia/McCune-Albright Syndrome: qHTS; 340,000 tested, 0.13% active; Potency, µM (top dose mostly 76.9 µM), inactives show at the top dose activation (cAMP increase), actives largely listed as activators; gsp mutant cells, cAMP HTRF, 30 min; active = well fitted activation curve with a large enough effect; inconclusive = small, poorly fitted or top-dose-only effect, or another doubt; inactive = no such curve, though single readings can be large or run the other way; cell line not stated here;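 note: phosphodiesterase inhibitor Ro 20-1724 added with compounds to block cAMP breakdown; potency is the fitted concentration of half-maximal effect; nearly all actives have a fitted effect of over 60% in size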
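Cells in DMEM/10% FBS with G418 were pretreated with compounds in DMSO plus […] (300 uM stock) for 30 min at 37C. cAMP was measured by HTRF (cAMP-d2 plus anti-cAMP antibody-K) after 30 min at room temperature.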
RXFP1 antagonist: qHTS Assay for Antagonists of the Relaxin Receptor RXFP1; HEK293-RXFP1, relaxin-stimulated cAMP HTRF, 30 min; active compounds read low; activity change, negative = inhibition, % at 57.5 µM; 350,000 tested, 0.59% active; AID 1259400, 2018;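 active = activity change of -60% or lower, but not beyond a set lower limit; inconclusive = change between -60% and -40%, or beyond the set limit; inactive = change above -40%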; note: % is set by controls: 0 for no effect and ±100 for the full control effect
ClpP mod: qHTS Assay for Activators of ClpP. purified B. subtilis ClpP, FRET peptide cleavage, 20 min. ATP-dependent Clp protease proteolytic subunit (Bacillus subtilis (strain 168)), P80244. 340,000 tested, 1.9% active. Potency, µM (highest dose often 57.5 µM), for inactives: at the highest dose activity change, negative = active; active = well fitted falling curve with a large enough effect; inconclusive = small, poorly fitted or top-dose-only effect; inactive = no such curve, though single readings can be large or run the other way; note: potency is the fitted concentration of half-maximal effect; the source files actives as falling curves though it sought activators and does not explain the sign; nearly all actives have a fitted effect of over 65% in size
Target sequence (P80244 whole entry, looked up): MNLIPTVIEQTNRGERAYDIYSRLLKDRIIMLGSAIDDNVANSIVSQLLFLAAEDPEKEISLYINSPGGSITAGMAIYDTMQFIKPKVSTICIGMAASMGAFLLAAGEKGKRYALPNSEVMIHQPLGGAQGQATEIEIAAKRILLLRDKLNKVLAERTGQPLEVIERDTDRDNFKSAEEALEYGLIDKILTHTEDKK
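Buffer: 100 mM Tris/HCl pH8, 100 mM KCl, 0.05% low protease BSA, 2.5% glycerol, 0.01% Tween-20. ClpP 10 microg/mL final; 20 min RT; delta FRET normalized to ADEP and DMSO controls.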
RXFP1 agonist: qHTS Assay for Agonists of the Relaxin Receptor RXFP1; HEK293T-RXFP1 cAMP TR-FRET, 30 min; response scale: percent of porcine relaxin response, buffer zero; 370,000 tested, 0.3% active; Potency, µM (highest dose often 57.5 µM), for inactives: at the top dose activation, actives largely listed as activators; AID 2676, 2010; active = well fitted activation curve with a large enough effect; inconclusive = small, poorly fitted or top-dose-only effect; note: potency is the fitted concentration of half-maximal effect; % is set by controls: 0 for no effect and ±100 for the full control effect; nearly all actives have a fitted effect of over 60% in size
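cAMP rise read by TR-FRET after 30 min, 37C compound exposure (up to 58 uM) in RXFP1-transfected HEK293 cells with Ro 20174 present. EC50 from Hill-equation fits, with 29 nM porcine relaxin as 100% and buffer as basal.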
An asterisk follows results filed as active; i = inactive; ? = inconclusive; / = no result shown; [ ] = remark or other dose. Only some compounds are listed: those with a hit (about 2.7% of all), similar ones and a draw of the others.

SMILES	gsp antagonist	pAkt inh	gsp agonist	RXFP1 antagonist	ClpP mod	RXFP1 agonist
O=c1[nH]c2cc3c(cc2cc1CN(CCO)S(=O)(=O)c1ccccc1Cl)OCCO3	-15.3%	/	-4.9%	0.9	28.2µM*	-0.8%
CC(=O)Nc1nc(-c2ccc3c(c2)OCO3)cs1	-6.9%	i	17.3%	-2.6	2.0%	0.5%
O=C1[C@H]2C(c3ccccc3)=NN(c3ccccc3)[C@H]2C(=O)N1c1ccccc1	8.4%	i	9.0%	-11.7	4.3%	11.2%
COc1cccc(NC(=O)C2C3CC4OC(=O)C2C4C3)c1 (stereo not given)	4.5%	i	0.0%	2.9	-0.9%	5.3%
CC(C)(C)S(=O)N1Cc2cc(C(=O)NCc3ccc(Oc4ccccc4)cc3)nc(-c3cccc(-c4cc5ccccc5o4)c3)c2[C@@H]1CCO (stereo not given in full)	/	i	/	/	21.7%	/
O=C1/C(=C\c2ccccc2)SC(=S)N1CCC(=O)N1CCCCC1CCO (stereo not given)	8.9%	i	-16.7%	?	0.1%	3.3%
O=C(C[n+]1cccc2cccc(O)c21)c1ccc(F)cc1	/	/	/	/	-3.8%	/
CCOC(=O)c1ccccc1NC(=O)CCc1nc(-c2ccc(C)cc2)no1	/	/	/	0.0	?	3.3%
C=CCOc1ccc2c(CC)cc(=O)oc2c1C	-5.9%	i	8.8%	-2.1	25.1µM*	-1.3%
O=C(NCc1ccccc1)c1nn(-c2ccccc2)nc1CO	/	/	/	-29.0	31.6µM*	3.8%
Cc1cc(O)cc2c1O[C@](C)(CCC(=O)O)CC2	/	/	/	/	0.3%	/
COc1ccc(CNCCc2ccc(Cl)cc2)cc1OCc1ccccc1	10.7%	i	-42.9%	-31.5	0.3%	0.4%
CSc1ccc(C(=O)N2CCc3ccc(NC(=O)c4ccccn4)cc3C2)cc1	31.6µM*	i	-64.2%	-68.7*	1.2%	-1.3%
CC(C)(C)C1CCC(CC2=C(O)c3ccccc3C(=O)C2=O)CC1 (stereo not given)	/	/	/	-13.3	/	/
O=C(Nc1cccc(/C=C/c2ccccn2)c1)c1ccc(-n2cncn2)c([N+](=O)[O-])c1	39.8µM*	i	-2.0%[15.4 µM]	-24.9	-1.2%	2.0%
CCn1c(=O)n(CC)c2cc(N3CCCCC3)c(NC(=O)Nc3cc(C)cc(C)c3)cc21	/	/	/	-19.7	?	-2.6%
CC(C)C[C@H](N)c1nnc(S(=O)(=O)Cc2cccc(F)c2)o1	3.1%	/	-0.4%	29.5	-0.2%	-1.8%
CC(=O)/C(N=Nc1c(C)n(C)n(-c2ccccc2)c1=O)=C(\C)O	2.1%	i	11.2µM*	1.4	/	19.5%
Cc1cc(-c2c(C)[nH]n(-c3ccccc3)c2=O)n(-c2ccccc2)n1	-2.8%	i	2.0%	-1.9	-3.2%	-4.3%
O=c1[nH]c2ccc(S(=O)(=O)N3CCN(C4CCCCC4)CC3)cc2[nH]c1=O	8.0%	i	2.5%	-6.6	28.2µM*	3.7%
Cc1csc[n+]1CC(=O)c1ccc(I)cc1	/	/	/	/	-2.0%	/
CCC(C)NC(=O)c1nn(-c2ccc(C)cc2)nc1CO (stereo not given)	/	/	/	-17.9	?	0.8%
C/C(=N\NC(=O)c1cccnc1)c1ccc(Br)cc1	1.7%	i	-61.4%	-0.7	/	0.0%
CCNC(=O)N1c2ccc(OCC)cc2C(C)=CC1(C)C	?	i	5.7%	-2.7	-21.9%	0.2%
COCCCn1c(=S)[nH]c2ncccc2c1=O	11.9%	-122.5%*	15.2%	-7.9	0.7%	1.1%
SMILES	gsp antagonist	pAkt inh	gsp agonist	RXFP1 antagonist	ClpP mod	RXFP1 agonist
c1nc2sc3c(c2c2nnnn12)CCCC3	2.7%	i	?	-12.8	15.8µM*	7.0%
CCN(CC)c1ccc(/C=C2\C(=N)N3N=C(CC(=O)N4CCOCC4)SC3=NC2=O)cc1	-8.6%	i	-3.0%	11.7	-0.7%	1.9%
Cc1cc(O)c(C(C)C)cc1NC(=S)Nc1cc(C(C)C)c(O)cc1C	28.2µM*	i	-1.4%	-15.4	1.8%	/
COC(=O)c1nn(-c2ccc3c(c2)OCO3)cc1O	4.8%	i	?	3.8	31.6µM*	1.2%
COc1ccc2cc(C#N)c(SCC(=O)OCc3ccccc3)nc2c1	/	/	/	/	4.5%	/
O=C(CSc1cccc2cccnc12)OCC(=O)c1ccccc1	-18.6%	i	12.8%	-12.2	25.1µM*	0.7%
O=C(Nc1ccc2c(c1)OCCO2)c1c(Cl)cccc1Cl	/	i	-0.5%	4.2	0.1%	/
C[C@H]1CN([C@@H](C)CO)S(=O)(=O)c2ccc(/C=C/c3ccccc3)cc2O[C@H]1CN(C)C(=O)NC1CCCCC1	/	i	?	-6.8	35.5µM*	/
COc1ccc(-c2cc(C(=O)NCCc3ccccc3)c3c(-c4ccccc4)[nH]nc3n2)cc1	/	/	/	/	12.6µM*	4.7%
CCCCOc1ncnc2c1[nH]c1ccccc12	?	i	-33.7%	-11.2	17.8µM*	0.2%
O=C(COc1ccc2c(c1)C(=O)CC1(CCCCC1)O2)NCc1ccccn1	-20.9%	i	?	6.7	25.1µM*	1.7%
C(=C\c1cc(/C=C/c2ccccc2)ncn1)/c1ccccc1	13.9%	i	-1.4%	-8.6	35.5µM*	1.7%
CCC1CCc2c(sc(NC(=O)C3c4ccccc4Oc4ccccc43)c2C(N)=O)C1 (stereo not given)	-2.9%	i	-37.0%	-10.6	?	2.5%
CCC1(CC)NC(=O)N(CC(=O)OCc2nc3cc(C(=O)OC)ccc3c(=O)[nH]2)C1=O	-3.0%	i	15.1%	2.0	28.2µM*	1.6%
COc1ccc(NC(=O)CN2CCCC2c2cccs2)cc1S(=O)(=O)N1CCCCC1 (stereo not given)	35.5µM*	i	16.8%	-38.3	-1.9%	1.9%
CC(C)Sc1nnc2c3ccccc3n(C)c2n1	/	/	/	/	-0.7%	/
CCC(C)Sc1cccc(-c2nc3ccc(Cl)cn3c2NCc2ccccc2)c1 (stereo not given)	-2.9%	i	/	/	25.1µM*	5.9%
